Screening data from PubChem.
WRN inhibitor – blocks human WRN helicase; Q14191; WRN helicase unwinding, fluorescent forked duplex, kinetic; Potency, µM (top dose mostly 114 µM), for the others: at the highest dose activity change, negative = inhibition, actives largely listed as inhibitors; 360,000 tested, 0.46% active; further: potency means the concentration at half of the fitted maximal effect; nearly all actives have a fitted effect of over 55% in size
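Fluorescence dequenching readout, ex 525 nm/em 598 nm, kinetic mode: forked duplex DNA (100 nM final) with adjacent fluorophore and quencher unwound by WRN (20 nM final) with 2 mM ATP. Compound preincubation 15 min, room temperature.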
Tb PGK inh – inhibitors of T. brucei phosphoglycerate kinase; 380,000 tested, 0.043% active; P07378; Potency, µM (doses to about 57.5 µM), without a hit: at the top dose activity change, negative = inhibition, usual class: inhibitors; PGK/GAPDH coupled, Kinase-Glo luminescence, 60 min; further: potency means the concentration at half of the fitted maximal effect; nearly all actives have a fitted effect of over 60% in size
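Luminescent ATP detection (Kinase-Glo Plus) follows a 60-minute room-temperature incubation, with wells lacking PGK as controls. Buffer: 100 mM TEA (pH 7.6), 5 mM MgCl2, 0.01% Tween-20. Coupling enzyme GAPDH (100 nM final) supplies unstable 1,3-BPG in-well.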
FEN1 inh – human FEN1 inhibition; Recombinant FEN1 flap cleavage, fluorescence, 15 min; Potency, µM (highest dose often 114 µM), for inactives: at the highest dose activity change, negative = inhibition, usual class: inhibitors; 390,000 tested, 0.35% active; AID 588795; further: potency means the concentration at half of the fitted maximal effect; nearly all actives have a fitted effect of over 65% in size
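Quantitative HTS format: each compound was titrated, incubated with 10 nM nuclease for 15 min at room temperature, then challenged with flap substrate at 50 nM final. Signal change over 15 min gave concentration–effect curves.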
TDP1 block – TDP1 (human) enzyme inhibition. Q9NUW8. recombinant TDP1, AlphaScreen DNA substrate cleavage. Potency, µM (series often up to 130 µM), for the others: at the highest dose activity change, negative = inhibition, most hits filed as inhibitors. 350,000 tested, 0.28% active. AID 485290; further: potency means the concentration at half of the fitted maximal effect; nearly all actives have a fitted effect of over 40% in size
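Signal: AlphaScreen proximity between streptavidin donor and anti-FITC acceptor beads on intact substrate. Reaction: Tdp1 1 nM, substrate 15 nM final, 5 min RT after 15 min compound preincubation.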
Tb PFK inh – blocks T. brucei phosphofructokinase; T. brucei PFK, ADP-Glo luminescence; Potency, µM (series often up to 57.5 µM), for the others: at the highest dose activity, negative = inhibition, actives largely listed as inhibitors; 330,000 tested, 0.17% active; AID 485367;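 further: potency means the concentration at half of the fitted maximal effect; 0% = uninhibited 1x PFK enzyme wells and -100% = no-enzyme wells; nearly all actives have a fitted effect of over 60% in size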
Target sequence (O15648 whole entry, looked up): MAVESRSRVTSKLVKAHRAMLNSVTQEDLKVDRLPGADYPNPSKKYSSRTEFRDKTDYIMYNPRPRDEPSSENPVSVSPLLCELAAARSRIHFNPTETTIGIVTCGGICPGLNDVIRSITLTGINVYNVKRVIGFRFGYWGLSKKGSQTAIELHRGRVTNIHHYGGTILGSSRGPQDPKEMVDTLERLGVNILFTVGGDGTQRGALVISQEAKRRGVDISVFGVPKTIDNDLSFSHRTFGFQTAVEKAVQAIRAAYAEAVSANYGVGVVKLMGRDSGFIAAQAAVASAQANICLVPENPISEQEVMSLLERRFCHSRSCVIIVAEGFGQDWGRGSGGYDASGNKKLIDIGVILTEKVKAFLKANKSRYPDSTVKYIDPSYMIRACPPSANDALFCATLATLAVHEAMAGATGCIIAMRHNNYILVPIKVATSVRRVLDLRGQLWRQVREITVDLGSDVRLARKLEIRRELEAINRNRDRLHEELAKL
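Activity is normalized to no-enzyme wells (full inhibition) and 1.25 nM enzyme wells (no inhibition). Reaction: 0.5 mM F6P, 0.1 mM ATP, 45 min RT, ADP-Glo luminescence; concentration-response curves fitted and classed by quality.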
PI5P4K alpha inh – inhibitors of human PI5P4K alpha | max response, % | P48426 | PI5P4Kalpha enzyme, ADP-Glo luminescence, 60 min; hits give low values | 330,000 tested, 1.2% active | AID 652105; active means max response of -50% or lower; inconclusive means between -30% and -50%; inactive means -30% or higher; further: value at the top dose of about 77 µM
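Compounds were pin-transferred onto PI5P4Kalpha and substrate in HEPES pH 7.4 buffer with EGTA, CHAPS and 5% DMSO. ATP (5 microM final) started the reaction, which ran 60 minutes at room temperature before ADP-Glo detection.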
* = called active by the depositor; ! = not active in a repeat; [ ] = dose if it differs, or a comment. A selection: hits, their analogues and other compounds. The true share with any hit is near 1.5%. Unless noted, the call rests on the fitted dose curve; in most records, active means well fitted curve in the direction sought with a large enough effect; inconclusive means small, poorly fitted or top-dose-only effect, or another doubt; inactive means no such curve, though single readings can be large; an effect the other way counts as inactive or inconclusive. Unless noted, on the % scale 0 is the no-effect control and ±100 the full control effect.

What do the screens show for `COc1ccc2[nH]c3c(NCCC4=CCCCC4)ncnc3c2c1`?
WRN inhibitor: -20.0%; Tb PGK inh: inactive; FEN1 inh: inconclusive; TDP1 block: 6.2%; Tb PFK inh: -2.0%; PI5P4K alpha inh: -61.1*

How did COc1ccc(/C=C\c2nc(O)c([N+](=O)[O-])c(=O)[nH]2)cc1O do in these assays?
WRN inhibitor: inconclusive; Tb PGK inh: -4.6%; FEN1 inh: -19.0%; Tb PFK inh: 11.3%; PI5P4K alpha inh: -74.1*

How did Cc1ccccc1OCC(=O)NCC(=O)OC(c1ccccc1)c1ccccc1 do in these assays?
FEN1 inh: -3.8%; TDP1 block: 0.4%

How did CC1=CC(=O)C(Sc2ccc(C)cc2)=CC1=O do in these assays?
WRN inhibitor: 3.8%; Tb PGK inh: inactive; PI5P4K alpha inh: -71.5*

What do the screens show for `ON=Cc1ccnc2ccccc12`?
WRN inhibitor: -4.5%; Tb PGK inh: 7.5%; PI5P4K alpha inh: 8.1

How did O=C(CCS(=O)(=O)c1ccc2c(c1)NC(=O)CS2)NCCc1ccccc1 do in these assays?
WRN inhibitor: -2.0%; Tb PGK inh: 6.8%; FEN1 inh: 22.7%; TDP1 block: 3.0%; Tb PFK inh: 9.2%; PI5P4K alpha inh: -0.9

What do the screens show for `CCCCCCCCCCCCCCC1CO1` (centres undefined)?
TDP1 block: 9.3%

Results for O=S(=O)(Nc1cccc2ccccc12)c1cccc2ccccc12 ?
FEN1 inh: -22.1%; TDP1 block: 1.1%

What do the screens show for `CCN1CCN(Cc2ccc(NC(=O)c3ccc(C)c(NC(=O)C(=O)c4c[nH]c5ccccc45)c3)cc2C(F)(F)F)CC1`?
WRN inhibitor: -2.4%; Tb PGK inh: 2.1%; FEN1 inh: -26.3%; TDP1 block: 8.3%; Tb PFK inh: 4.9%; PI5P4K alpha inh: -76.9*!

What do the screens show for `O=C1OC(c2ccccc2)=N/C1=C\C=C\c1ccco1`?
WRN inhibitor: -8.7%; Tb PGK inh: -3.0%; FEN1 inh: -12.1%; TDP1 block: 44.7µM*; Tb PFK inh: -10.5%; PI5P4K alpha inh: 12.5

Results for Cc1cccc(-n2ccc(=O)c(C(=O)Nc3ccc(S(=O)(=O)Nc4nccs4)cc3)n2)c1 ?
WRN inhibitor: 5.9%[11.6 µM]; Tb PGK inh: -14.9%; FEN1 inh: -17.3%; TDP1 block: 3.3%; Tb PFK inh: -9.0%; PI5P4K alpha inh: inconclusive

What do the screens show for `COc1ccc(C(=O)COC(=O)CCn2c(C)csc2=O)c(OC)c1`?
WRN inhibitor: -11.7%; Tb PGK inh: -9.7%; PI5P4K alpha inh: -65.2*

Results for N#Cc1c(-c2ccco2)cc(-c2ccccn2)nc1N ?
WRN inhibitor: -42.9%; Tb PGK inh: -7.5%; FEN1 inh: -5.8%; TDP1 block: 0.0%; Tb PFK inh: -5.6%; PI5P4K alpha inh: -66.5*

What do the screens show for `O=C(CNC(=O)c1ccccc1)OCC(=O)c1ccc2ccccc2c1`?
FEN1 inh: 4.8%; TDP1 block: 2.0%

How did Cc1nnc(NC(=O)CSCc2cc(=O)c3ccc(C)c(C)c3[nH]2)s1 do in these assays?
Tb PGK inh: -10.0%; FEN1 inh: -13.9%; TDP1 block: 2.7%

What do the screens show for `COc1ccc(-c2cc3nc(C)n(N)c(=O)c3s2)cc1`?
WRN inhibitor: -4.9%; Tb PGK inh: 4.47µM*; FEN1 inh: -14.8%; Tb PFK inh: -27.0%; PI5P4K alpha inh: -53.1*

How did COC/C=C/C1=CC2=CC(=O)C(C)(OC(=O)c3cnc4ccccc4n3)C(=O)C2=CN1Cc1ccc2c(c1)OCO2 (centres undefined) do in these assays?
TDP1 block: 3.0%[21 µM]

What do the screens show for `O=C(Cc1nnc(-c2cc3ccccc3[nH]2)o1)Nc1cc(C(F)(F)F)ccc1Cl`?
TDP1 block: -3.7%

Results for O=C1CC(c2ccc(Cl)cc2)CC(=O)C1CS(=O)(=O)c1ccccc1 (centres undefined) ?
WRN inhibitor: -7.4%[57.1 µM]; Tb PGK inh: 2.5%; FEN1 inh: -2.3%; TDP1 block: 2.5%; Tb PFK inh: -7.0%; PI5P4K alpha inh: -57.9*

How did NS(=O)(=O)c1ccc(-c2cccc(/C=C3\SC(=O)NC3=O)c2)cc1 do in these assays?
WRN inhibitor: -16.2%; Tb PGK inh: -10.6%; FEN1 inh: -4.5%; Tb PFK inh: 4.6%; PI5P4K alpha inh: -55.7*

Results for CCc1nn2c(-c3ccccc3OC)ccnc2c1-c1ccc(F)cc1 ?
Tb PGK inh: 7.0%; FEN1 inh: -0.4%; TDP1 block: 1.9%

What do the screens show for `CS(=O)(=O)N1CCN(/[N+]([O-])=N/Oc2ccc([N+](=O)[O-])cc2[N+](=O)[O-])CC1` (tested in a mixture with another compound)?
FEN1 inh: -17.4%

Results for CCCCC(CC)CN=C(N)NC(N)=NCCCCCCN=C(N)NC(N)=NCC(CC)CCCC (centres undefined) ?
WRN inhibitor: 89.1µM*; Tb PGK inh: inactive; FEN1 inh: 50.1µM*; TDP1 block: 5.7%; Tb PFK inh: inconclusive; PI5P4K alpha inh: -20.8

Results for CCn1c2ccccc2c2n[nH]c(=S)nc21 ?
WRN inhibitor: -11.4%; FEN1 inh: -2.1%; Tb PFK inh: -8.8%; PI5P4K alpha inh: -13.8

What do the screens show for `N#CC(C#N)=C1C=CC=CN1/C(=C\c1ccco1)C(=O)c1ccccc1`?
WRN inhibitor: 17.8µM*; Tb PGK inh: inactive; FEN1 inh: 3.9%; TDP1 block: 1.4%; Tb PFK inh: 0.4%; PI5P4K alpha inh: 0.7
